In PubChem BioAssay (NCATS):
Records with an inconclusive call do not appear. Where a call stands in place of a potency, no number is given. Calls of active or inactive are those of the source. The call rests on the fitted dose curve; in most records, active means well fitted inhibition curve with a large enough effect; inconclusive means small, poorly fitted or top-dose-only effect; inactive means flat fitted curve, though single readings scatter.

biological target: Glutathione peroxidase 1 (Homo sapiens) (UniProt P07203); assay: Primary qHTS Assay for Inhibitors of Recombinant Selenoprotein Glutathione Peroxidase 1 (GPX1) (AID 1845191); conditions: recombinant GPX1, GR-coupled NADPH fluorescence, 15 min; series mostly up to 48.8 µM; further: nearly all actives have a fitted effect of over 65% in size
Sequence (P07203 whole entry, looked up): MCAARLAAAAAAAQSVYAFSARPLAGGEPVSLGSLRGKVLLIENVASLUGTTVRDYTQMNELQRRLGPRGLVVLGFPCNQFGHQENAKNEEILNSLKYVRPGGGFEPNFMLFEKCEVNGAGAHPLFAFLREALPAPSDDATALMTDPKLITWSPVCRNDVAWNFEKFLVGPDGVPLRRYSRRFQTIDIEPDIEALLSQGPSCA
From the text: Assay Provider: Elias S.J. Arner MD PhD.
Department of Medical Biochemistry and Biophysics
Karolinska Institutet, Solna, Stockholm, Sweden
Selenoprotein glutathione peroxidases (GPX), like the ubiquitously expressed GPX1 and the ferroptosis modulator GPX4, enact their antioxidant activities by reducing hydroperoxides using glutathione. […] GPX1 and GPX4 inhibitors have thus shown promise as anti-cancer agents. Existing inhibitors are often promiscuous, or modulate GPX activity only indirectly, so novel direct inhibitors identified through screening against GPX1 and GPX4 could be valuable. Here, we developed optimized glutathione reductase (GR)-coupled GPX assays for the biochemical high-throughput screen (HTS) of almost 12,000 compounds with known mechanisms of action. Initial hits were triaged using a GR counter-screen, assessed for isoform specificity using a separate GPX2 assay, and were assessed for general selenocysteine-targeting activity using a thioredoxin reductase (TXNRD1) assay. With this suite of assays, we identified novel GPX1/GPX2- and GPX4-specific inhibitors and can here present a validated pipeline for future discovery research for selenoprotein-targeting agents.
SEQUENCE No. (e.g., 1, 2, 3, etc.); […] (e.g., Cells, Incubation, Reagent, etc.); VALUE; DESCRIPTION.
1; Reagent 1; 3 uL; GPx1 enzyme or no enzyme control in 1536-well, black, solid Greiner assay plate.
2; Compound; 25 nL; Kalypsis pin tool (Wako USA) equipped with a 1536-well pin head.
3; Incubation; 30 min; room temperature.
4; Reagent 2; 1 uL; 10 nM GPX1, 1 mM GSH, 0.5 mM CHP, 0.5 mM NADPH, 100 nM GR, 0.01% BSA substrate
5; Detection; Fluorescence; ViewLux microplate reader, excitation 340 nm and emission 450 nm.
6; Incubation; 15 min; room temperature.
7; Detection; Fluorescence; ViewLux microplate reader, excitation 340 nm and emission 450 nm.
NOTES (numbers refer to Sequence numbers above)
1. 3 uL of 16.66 nM GPX1 and 0.016% BSA in assay buffer (50 mM Tris-HCl, 2 mM EDTA (pH 7.5), 150 mM NaCl) was added to columns 3-48 of 1536-well assay plates using a BioRAPTR Flying Reagent Dispenser (Let's Go Robotics (LGR), Carlsbad, CA). A no-enzyme control (0.01% BSA in TES assay buffer) was added to columns 1-2.
2. 25 nL of test compounds and DMSO controls were added to each well with a pin tool (Kalypsys).
3. The assay plates were incubated for 30 minutes at room temperature.
4. 1 uL of master mix (500 nM glutathione reductase (GR), 5 mM reduced glutathione (GSH), 2.5 mM NADPH in assay buffer) was added. 1 uL of cumene hydroperoxide (CHP) ([2.5 mM] in 50% EtOH) was then added within 5 minutes to initiate the reaction. Final concentrations were: 10 nM GPX1, 1 mM GSH, 0.5 mM CHP, 0.5 mM NADPH, 100 nM GR, 0.01% BSA.
5. Initial fluorescence readout (t=0) at 340/450 nm was measured using a ViewLux multimodal detector (PerkinElmer, Waltham, MA).
7. Endpoint fluorescence readout (t=15) at 340/450 nm was measured 15 min after room temperature incubation.
Potency means the concentration at half of the fitted maximal effect.

Question: Which Potency does the source give for Nc1nc(N)c2nc(-c3cccc(Cl)c3)c(N)nc2n1 here?
Answer: 4.09 µM (active)

Question: For C=C1/C(=C\C=C2/CCC[C@]3(C)[C@@H]([C@H](C)CCCC(C)(C)O)CC[C@@H]23)C[C@@H](O)C[C@@H]1O, which Potency is on record?
Answer: inactive

Question: For O=C(CCc1ccc(O)cc1)c1c(O)cc(O)cc1O[C@@H]1O[C@H](CO)[C@@H](O)[C@H](O)[C@H]1O, which Potency is on record?
Answer: inactive

Question: COC(=O)/C=C/C(=O)OC was tested. Which Potency did it give?
Answer: inactive

Question: Which Potency does the source give for C[C@H](NC(=O)CCC(F)(F)F)C(=O)N[C@@H]1C(=O)N(CCO)c2ncccc2-c2ccccc21 here?
Answer: inactive

Question: With Cc1c(-c2cnccn2)ssc1=S as the compound, how does the Potency read?
Answer: inactive

Question: With CN(CCOc1ccc(-c2ccc3c(c2)OCO3)cc1C(C)(C)C)CC(=O)O as the compound, how does the Potency read?
Answer: inactive

Question: For COc1cc2c3c(n(CCCN4CCOCC4)c(=O)c2cc1OC)-c1cc2c(cc1C3=O)OCO2, which Potency is on record?
Answer: inactive

Question: With CCCN(CCC)C(=O)C1=Cc2ccc(-c3ccc(C(=O)N4CCCC4)cc3)cc2N=C(N)C1 as the compound, how does the Potency read?
Answer: inactive

Question: For CCc1c(-c2ccccc2C)nc2c(C#N)c[nH]n2c1=O, which Potency is on record?
Answer: inactive

Question: For CCN(C(=O)c1ccccc1OC)c1cc2c(cc1N1CCNC[C@H]1C)n(C)c(=O)n2C, which Potency is on record?
Answer: inactive

Question: COc1ccc(CNC(=O)c2cc(-c3cncc(Cl)c3)cnc2-c2ccccn2)nc1OC was tested. Which Potency did it give?
Answer: inactive

Question: With COc1cc(-c2cn(C)c(=O)c3cnccc23)c(OC)cc1CN(C)C as the compound, how does the Potency read?
Answer: inactive

Question: Which Potency does the source give for O=C(/C=C\n1cnc(-c2cc(C(F)(F)F)cc(C(F)(F)F)c2)n1)NNc1ccccn1 here?
Answer: inactive

Question: Fc1cccc(-n2cnc3c(NCc4nc5c(F)c(F)ccc5[nH]4)nc(N4CCOCC4)nc32)c1 was tested. Which Potency did it give?
Answer: inactive

Question: With O=C1CCCC2=C1C(c1ccccc1I)N=C(Nc1nc3ccccc3o1)N2 (stereo not given) as the compound, how does the Potency read?
Answer: inactive

Question: Which Potency does the source give for O=C(O)CCNc1cc(N2CCc3ccccc3CC2)nc(-c2cccnc2)n1 here?
Answer: inactive

Question: Which Potency does the source give for O=C(/C=C/N1C[C@H]2C[C@@H]1CN2c1ccccn1)c1ccccc1O here?
Answer: inactive

Question: For CC(C)(c1ccc(OCC(O)CO)cc1)c1ccc(OCC(O)CCl)cc1 (stereo not given), which Potency is on record?
Answer: inactive

Question: With CO[C@H]1/C=C/O[C@@]2(C)Oc3c(C)c(O)c4c(O)c(c(/C=N\N5CCN(C6CCCC6)CC5)c(O)c4c3C2=O)NC(=O)/C(C)=C\C=C\[C@H](C)[C@H](O)[C@@H](C)[C@@H](O)[C@@H](C)[C@H](OC(C)=O)[C@@H]1C as the compound, how does the Potency read?
Answer: inactive

Question: Which Potency does the source give for CCOc1ccc(Cc2cc([C@@H]3O[C@H](CO)[C@@H](O)[C@H](O)[C@H]3O)ccc2Cl)cc1 here?
Answer: inactive

Question: Which Potency does the source give for Cc1[nH]c(/C=C2\C(=O)Nc3ccc(S(=O)(=O)Cc4c(Cl)cccc4Cl)cc32)c(C)c1C(=O)N1CCC[C@@H]1CN1CCCC1 here?
Answer: inactive

Question: How did the Potency turn out when CO[C@H]1/C=C/O[C@@]2(C)Oc3c(C)c(O)c4c(O)c(c5c(c4c3C2=O)=NC2(CCN(CC(C)C)CC2)N=5)NC(=O)/C(C)=C/C=C/[C@H](C)[C@H](O)[C@@H](C)[C@@H](O)[C@@H](C)[C@H](OC(C)=O)[C@@H]1C was run?
Answer: inactive

Question: Which Potency does the source give for O=C([O-])C[O-].[Pt+2] here?
Answer: inactive

Question: For CN[C@@H](C)C(=O)N[C@H](C(=O)N1CCC[C@H]1C(=O)Nc1snnc1-c1ccccc1)C1CCCCC1, which Potency is on record?
Answer: inactive

Question: Which Potency does the source give for CC(C)=CCC[C@](C)(O[C@@H]1O[C@H](CO[C@@H]2O[C@H](CO)[C@@H](O)[C@H](O)[C@H]2O)[C@@H](O)[C@H](O)[C@H]1O)[C@H]1CC[C@]2(C)[C@@H]1[C@H](O)C[C@@H]1[C@@]3(C)CC[C@H](O[C@@H]4O[C@H](CO)[C@@H](O)[C@H](O)[C@H]4O[C@@H]4O[C@H](CO)[C@@H](O)[C@H](O)[C@H]4O)C(C)(C)[C@@H]3CC[C@]12C here?
Answer: inactive

Question: For COC(=O)N(CC(=O)O)Cc1cccc(OCc2nc(-c3ccc(Cl)cc3)oc2C)c1, which Potency is on record?
Answer: inactive

Question: How did the Potency turn out when CNC(=O)[C@@H](NC(=O)[C@H](CC(C)C)[C@H](O)C(=O)NO)C(C)(C)C was run?
Answer: inactive

Question: How did the Potency turn out when CC(C)(C)n1nc(Cc2cccc([N+](=O)[O-])c2)c2c(N)ncnc21 was run?
Answer: inactive

Question: For CC(C)NCCCn1c(Sc2cc(Cl)cc(Cl)c2)nc2c(N)ncnc21, which Potency is on record?
Answer: inactive

Question: Which Potency does the source give for CCOC(=O)N[C@@H]1CC[C@@H]2[C@@H](C1)C[C@H]1C(=O)O[C@H](C)[C@H]1[C@H]2/C=C/c1ccc(-c2cccc(F)c2)cn1 here?
Answer: inactive

Question: Which Potency does the source give for Cc1ccccc1N1CCN(S(=O)(=O)C[C@]23CCC(CC2NC(=O)[C@@H](N)CCS(C)(=O)=O)C3(C)C)CC1 (stereo not given in full) here?
Answer: inactive

Question: CCNCCS(=O)(=O)NC[C@@]1(c2ccccc2)SC(NC(=O)C(C)(C)C)=NN1C(=O)C(C)(C)C was tested. Which Potency did it give?
Answer: inactive

Question: How did the Potency turn out when CCS(=O)(=O)Nc1ccc(Oc2ccc(F)cc2F)c(-c2cn(C)c(=O)c3[nH]ccc23)c1 was run?
Answer: inactive

Question: How did the Potency turn out when O=C(CCNC(=O)c1ccc(OC(F)(F)F)cc1)N[C@@H]1CCCc2ccccc21 was run?
Answer: inactive

Question: With CCCNC(=O)c1cn2ncnc(Nc3cc(C(=O)NC4CC4)ccc3C)c2c1C as the compound, how does the Potency read?
Answer: inactive

Question: How did the Potency turn out when COC(=O)C1=C(C)NC(c2ncc(F)cc2F)=N[C@H]1c1ccc(F)cc1Cl was run?
Answer: inactive

Question: Which Potency does the source give for C[C@@]1(c2ncncc2F)NC(=O)c2cc(-c3cn[nH]c3)ccc21 here?
Answer: inactive

Question: For C[C@H]1[C@H](C)CC[C@]2(C(=O)O)CC[C@]3(C)C(=CC[C@@H]4[C@@]5(C)CC[C@H](O)C(C)(C)[C@@H]5CC[C@]43C)[C@H]12, which Potency is on record?
Answer: inactive

Question: Which Potency does the source give for O=C1CC(c2c[nH]c3ccc(F)cc23)C(=O)N1 (stereo not given) here?
Answer: inactive
